# Results filed as inconclusive are left out. Active and inactive are the calls of the source. The calls were made as follows: active = hit-call score of the fitted dose curve at least 0.9, where 1 is the maximum; inconclusive = response in the unintended direction; inactive = score below 0.9.
# Columns and labels:
# [1] = biological target: Sodium channel protein type 1 subunit alpha (Rattus norvegicus) (UniProt P04774); experiment: NVS_IC_rNaCh_site2: NovaScreen (NVS) Ion Channel Assay for rat Sodium Channel, Site 2 (NaCh) (AID 2283322);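 also: hit means loss of radioligand binding signal relative to DMSO so AC50 marks displacement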
# How it was run: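 Membranes: rat forebrain. Format: competitive radioligand displacement, filter separation, scintillation readout, 1 h exposure. Primary screen in duplicate at 25 uM; actives retested in concentration series.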
# [2] = NVS_IC_rCaBTZCHL: NovaScreen (NVS) Ion Channel Assay for Calcium Channel, Type L, Benzothiazepine Site (CaBTZCHL) (AID 2283337)
# How it was run: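 Competitive displacement of a site-specific radioligand from rat cortex membranes, measured as signal loss against DMSO baseline by filter radiodetection after 1.5 h. Single-point 25 uM primary screen.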
# [3] = biological target: rat Thyrotropin Releasing Hormone Receptor (TRH), Trhr (gene 25570) (UniProt Q01717); experiment: NVS_GPCR_rTRH: NovaScreen (NVS) G Protein-Coupled Receptor Assay for rat Thyrotropin Releasing Hormone Receptor (TRH) (AID 2283329);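 also: hit means lower bound tracer signal versus DMSO baseline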
# Sequence of rat Thyrotropin Releasing Hormone Receptor (TRH), Trhr (gene 25570) (Q01717 whole entry, looked up): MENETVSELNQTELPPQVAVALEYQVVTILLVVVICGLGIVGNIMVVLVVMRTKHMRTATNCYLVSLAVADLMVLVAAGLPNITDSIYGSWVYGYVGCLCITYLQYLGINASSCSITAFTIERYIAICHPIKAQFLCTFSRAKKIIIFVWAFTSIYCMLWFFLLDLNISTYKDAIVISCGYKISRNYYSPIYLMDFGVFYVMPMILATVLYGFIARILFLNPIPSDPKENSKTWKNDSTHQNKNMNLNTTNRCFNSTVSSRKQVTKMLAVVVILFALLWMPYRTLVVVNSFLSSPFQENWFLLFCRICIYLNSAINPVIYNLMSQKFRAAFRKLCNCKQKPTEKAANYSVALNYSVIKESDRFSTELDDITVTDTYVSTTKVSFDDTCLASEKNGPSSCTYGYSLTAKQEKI
# How it was run: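 Test compounds are screened at 25 uM in duplicate against radioligand binding in rat forebrain membranes, with active pairs followed up over a concentration range. Detection uses filter-based radiodetection after a 4 h exposure.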
# [4] = biological target: Estrogen receptor (Homo sapiens) (UniProt P03372); experiment: OT_ER_ERaERa_1440: Odyssey Thera (OT) 24-hour HEK293T Protein-Complementation Assay for Estrogen Receptor-alpha/-alpha Homodimer (AID 2283349);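 also: hits raise fluorescence above DMSO for agonists and antagonists alike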
# Sequence of Estrogen receptor (Homo sapiens) (P03372 whole entry, looked up, the tested form may be a part): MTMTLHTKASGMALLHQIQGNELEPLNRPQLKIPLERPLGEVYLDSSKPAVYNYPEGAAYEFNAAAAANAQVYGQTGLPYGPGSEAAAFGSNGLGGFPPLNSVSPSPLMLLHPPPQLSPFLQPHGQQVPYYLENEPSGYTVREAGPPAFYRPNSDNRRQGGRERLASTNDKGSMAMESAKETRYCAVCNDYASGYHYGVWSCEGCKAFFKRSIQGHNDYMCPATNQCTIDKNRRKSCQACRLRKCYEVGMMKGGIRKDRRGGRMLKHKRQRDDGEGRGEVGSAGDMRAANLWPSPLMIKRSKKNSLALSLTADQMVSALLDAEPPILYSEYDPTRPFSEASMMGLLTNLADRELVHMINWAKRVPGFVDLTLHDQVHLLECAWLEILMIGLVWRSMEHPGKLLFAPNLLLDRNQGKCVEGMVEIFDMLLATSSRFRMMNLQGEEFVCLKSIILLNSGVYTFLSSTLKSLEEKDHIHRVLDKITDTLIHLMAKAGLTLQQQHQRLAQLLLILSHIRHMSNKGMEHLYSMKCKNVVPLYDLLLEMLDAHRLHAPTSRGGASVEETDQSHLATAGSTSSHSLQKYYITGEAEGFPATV
# How it was run: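 Protein-fragment complementation between two human ERα ligand-binding domains (aa 310-547) in stably transfected HEK293T cells was monitored after 24 h treatment, using fluorescence intensity relative to vehicle controls.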
# [5] = biological target: Estrogen receptor (Homo sapiens) (UniProt P03372); experiment: OT_ER_ERaERa_0480: Odyssey Thera (OT) 8-hour HEK293T Protein-Complementation Assay for Estrogen Receptor-alpha/-alpha Homodimer (AID 2283351);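 also: rise in fluorescence from reassembled reporter fragments on ERα LBD homodimer in nucleus or whole cell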
# How it was run: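 Binding reporter in which dimerisation of ERα LBD (aa 310-547) fusions reconstitutes a fluorescent reporter in HEK293T cells. Compounds incubated 8 h; mean fluorescence intensity increase versus DMSO scored.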
# [6] = biological target: human Opioid Receptor Mu (Opiate Mu), OPRM1 (gene 4988) (UniProt P35372); experiment: NVS_GPCR_hOpiate_mu: NovaScreen (NVS) G Protein-Coupled Receptor Assay for human Opioid Receptor Mu (Opiate Mu) (AID 2283290);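 also: hits lower bound tracer signal versus DMSO meaning displacement of the ligand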
# Sequence of human Opioid Receptor Mu (Opiate Mu), OPRM1 (gene 4988) (P35372 whole entry, looked up): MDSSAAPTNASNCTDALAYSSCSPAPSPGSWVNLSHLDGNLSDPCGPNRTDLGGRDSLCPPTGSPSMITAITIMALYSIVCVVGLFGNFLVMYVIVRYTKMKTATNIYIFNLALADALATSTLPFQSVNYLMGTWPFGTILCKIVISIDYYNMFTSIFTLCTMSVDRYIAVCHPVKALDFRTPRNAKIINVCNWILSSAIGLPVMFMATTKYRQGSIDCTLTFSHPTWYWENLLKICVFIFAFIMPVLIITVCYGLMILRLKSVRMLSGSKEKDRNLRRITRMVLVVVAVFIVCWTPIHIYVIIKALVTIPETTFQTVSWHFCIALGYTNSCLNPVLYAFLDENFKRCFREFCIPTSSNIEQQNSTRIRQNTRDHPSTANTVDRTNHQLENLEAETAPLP
# How it was run: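 Here, radioligand binding to CHO-extracted receptor was measured after 2.5 h using filter-based scintillation detection. Initial single-concentration screening used 25 uM in duplicate with plate controls; confirmed actives went to concentration-response testing.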
# [7] = biological target: human Peripheral-type Benzodiazepine Receptor (PBR), TSPO (gene 706) (UniProt P30536); experiment: NVS_MP_hPBR: NovaScreen (NVS) Membrane Protein Assay for human Peripheral-type Benzodiazepine Receptor (PBR) (AID 2283331);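 also: hits reduce radioligand binding relative to DMSO baseline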
# Sequence of human Peripheral-type Benzodiazepine Receptor (PBR), TSPO (gene 706) (P30536 whole entry, looked up): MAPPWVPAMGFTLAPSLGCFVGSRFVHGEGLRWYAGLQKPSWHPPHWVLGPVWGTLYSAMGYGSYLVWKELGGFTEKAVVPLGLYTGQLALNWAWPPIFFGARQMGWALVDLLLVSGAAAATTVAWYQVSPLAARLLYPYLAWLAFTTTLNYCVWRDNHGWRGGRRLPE
# How it was run: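 Scintillation counts of filter-bound radioligand served as read-out after 1 h chemical dosing of human colonic membrane preparations. Activity was scored as signal loss against DMSO; initial duplicates at 25 uM, confirmatory concentration series afterward.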
# [8] = biological target: rat Peripheral-type Benzodiazepine Receptor (PBR), Tspo (gene 24230) (UniProt P16257); experiment: NVS_MP_rPBR: NovaScreen (NVS) Membrane Protein Assay for rat Peripheral-type Benzodiazepine Receptor (PBR) (AID 2283335)
# Sequence of rat Peripheral-type Benzodiazepine Receptor (PBR), Tspo (gene 24230) (P16257 whole entry, looked up): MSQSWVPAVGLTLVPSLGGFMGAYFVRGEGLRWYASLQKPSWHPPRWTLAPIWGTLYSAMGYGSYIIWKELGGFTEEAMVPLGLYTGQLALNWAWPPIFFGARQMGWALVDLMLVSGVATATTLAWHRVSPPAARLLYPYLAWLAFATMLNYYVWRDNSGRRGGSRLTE
# How it was run: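 Radioligand displacement, rat kidney membrane prep, 1 h exposure, filter-based scintillation read; DMSO baseline, loss-of-signal scored. Primary screen at 25 uM in duplicate, actives followed up in concentration series.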
# [9] = biological target: T1, Estrogen receptor (Homo sapiens) + Estrogen receptor beta (Homo sapiens) (UniProt P03372+Q92731); experiment: OT_ER_ERaERb_0480: Odyssey Thera (OT) 8-hour HEK293T Protein-Complementation Assay for Estrogen Receptor-alpha/-beta Heterodimer (AID 2283352)
# T1 sequence (P03372 whole entry, looked up): as the sequence (P03372 whole entry, looked up, the tested form may be a part) above
# T1 sequence (Q92731 whole entry, looked up): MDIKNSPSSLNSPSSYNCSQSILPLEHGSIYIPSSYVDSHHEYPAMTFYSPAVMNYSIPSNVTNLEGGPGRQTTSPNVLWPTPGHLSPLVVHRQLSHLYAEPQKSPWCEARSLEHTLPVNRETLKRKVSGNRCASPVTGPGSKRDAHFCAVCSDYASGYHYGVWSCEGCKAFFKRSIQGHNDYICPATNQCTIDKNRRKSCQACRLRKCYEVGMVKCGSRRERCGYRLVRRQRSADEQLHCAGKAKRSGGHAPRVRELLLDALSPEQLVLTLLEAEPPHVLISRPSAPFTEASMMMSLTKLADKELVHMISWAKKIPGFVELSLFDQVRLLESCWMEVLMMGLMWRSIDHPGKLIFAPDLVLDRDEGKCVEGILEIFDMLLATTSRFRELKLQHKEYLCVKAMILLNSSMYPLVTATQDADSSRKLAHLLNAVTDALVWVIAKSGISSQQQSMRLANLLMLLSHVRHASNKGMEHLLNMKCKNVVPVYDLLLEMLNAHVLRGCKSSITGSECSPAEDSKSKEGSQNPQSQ
# How it was run: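 Compound added to HEK293T cells carrying split-reporter-tagged ER-alpha and ER-beta LBDs, incubated 8 hours, then imaged by laser scanning cytometer. Signal rise in nucleus, or nucleus and cytoplasm, over vehicle was fitted in the positive direction.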
# [10] = biological target: T1, Estrogen receptor (Homo sapiens) + Estrogen receptor beta (Homo sapiens); experiment: OT_ER_ERaERb_1440: Odyssey Thera (OT) 24-hour HEK293T Protein-Complementation Assay for Estrogen Receptor-alpha/-beta Homodimer (AID 2283356);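 also: heteromer of ER alpha and ER beta binding domains; hits raise reporter fluorescence and both agonists and antagonists give an increase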
# How it was run: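 Stable HEK293T PCA line, ERα LBD 310-547 + ERβ LBD 263-489 fused to reporter fragments; 24 h treatment; fluorescence read by laser scanning cytometry; positive fitting direction relative to DMSO.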
# [11] = biological target: Estrogen receptor beta (Homo sapiens) (UniProt Q92731); experiment: OT_ER_ERbERb_0480: Odyssey Thera (OT) 8-hour HEK293T Protein-Complementation Assay for Estrogen Receptor-beta/-beta Homodimer (AID 2283357);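 also: active means signal gain over DMSO baseline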
# Sequence of Estrogen receptor beta (Homo sapiens) (Q92731 whole entry, looked up, the tested form may be a part): as the sequence (Q92731 whole entry, looked up) above
# How it was run: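 Cells (HEK293T, stable ER-beta LBD PCA pair) are treated 8 hours, fixed and Draq5-stained; signal is fluorescence intensity increase relative to vehicle, fitted in the gain direction.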
# [12] = biological target: bovine Estrogen Receptor (ER), ESR1 (gene 407238) (UniProt P49884); experiment: NVS_NR_bER: NovaScreen (NVS) Nuclear Receptor Binding Assay for bovine Estrogen Receptor (ER) (AID 2283345);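 also: actives lower the bound radioligand count which means they displace the ER ligand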
# Sequence of bovine Estrogen Receptor (ER), ESR1 (gene 407238) (P49884 whole entry, looked up): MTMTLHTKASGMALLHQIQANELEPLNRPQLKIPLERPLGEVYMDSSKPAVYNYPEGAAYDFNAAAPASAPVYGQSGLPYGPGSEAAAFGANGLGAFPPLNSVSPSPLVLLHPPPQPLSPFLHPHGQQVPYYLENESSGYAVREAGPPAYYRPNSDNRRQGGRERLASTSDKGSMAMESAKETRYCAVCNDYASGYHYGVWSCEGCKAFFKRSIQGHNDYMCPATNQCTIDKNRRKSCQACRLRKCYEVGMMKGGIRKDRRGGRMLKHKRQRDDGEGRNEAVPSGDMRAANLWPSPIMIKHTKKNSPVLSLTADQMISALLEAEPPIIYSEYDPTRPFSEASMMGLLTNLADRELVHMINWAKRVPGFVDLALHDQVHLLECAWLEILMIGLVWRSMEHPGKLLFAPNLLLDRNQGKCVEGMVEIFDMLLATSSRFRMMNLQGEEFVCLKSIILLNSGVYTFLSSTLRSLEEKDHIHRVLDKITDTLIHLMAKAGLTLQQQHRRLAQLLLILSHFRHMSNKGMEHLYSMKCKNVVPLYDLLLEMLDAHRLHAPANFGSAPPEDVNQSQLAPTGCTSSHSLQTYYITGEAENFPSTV
# How it was run: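 Bovine uterine membranes; tritiated or iodinated radioligand; competitive displacement; 18 h; scintillation read; DMSO negative control; 25 uM duplicates, then concentration series for actives.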
# [13] = biological target: PGR (gene 5241) (UniProt P06401); experiment: NVS_NR_hPR: NovaScreen (NVS) Nuclear Receptor Binding Assay for human Progestron Receptor (PR) (AID 2283360);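 also: active means loss of bound radioligand signal versus DMSO baseline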
# Sequence of PGR (gene 5241) (P06401 whole entry, looked up): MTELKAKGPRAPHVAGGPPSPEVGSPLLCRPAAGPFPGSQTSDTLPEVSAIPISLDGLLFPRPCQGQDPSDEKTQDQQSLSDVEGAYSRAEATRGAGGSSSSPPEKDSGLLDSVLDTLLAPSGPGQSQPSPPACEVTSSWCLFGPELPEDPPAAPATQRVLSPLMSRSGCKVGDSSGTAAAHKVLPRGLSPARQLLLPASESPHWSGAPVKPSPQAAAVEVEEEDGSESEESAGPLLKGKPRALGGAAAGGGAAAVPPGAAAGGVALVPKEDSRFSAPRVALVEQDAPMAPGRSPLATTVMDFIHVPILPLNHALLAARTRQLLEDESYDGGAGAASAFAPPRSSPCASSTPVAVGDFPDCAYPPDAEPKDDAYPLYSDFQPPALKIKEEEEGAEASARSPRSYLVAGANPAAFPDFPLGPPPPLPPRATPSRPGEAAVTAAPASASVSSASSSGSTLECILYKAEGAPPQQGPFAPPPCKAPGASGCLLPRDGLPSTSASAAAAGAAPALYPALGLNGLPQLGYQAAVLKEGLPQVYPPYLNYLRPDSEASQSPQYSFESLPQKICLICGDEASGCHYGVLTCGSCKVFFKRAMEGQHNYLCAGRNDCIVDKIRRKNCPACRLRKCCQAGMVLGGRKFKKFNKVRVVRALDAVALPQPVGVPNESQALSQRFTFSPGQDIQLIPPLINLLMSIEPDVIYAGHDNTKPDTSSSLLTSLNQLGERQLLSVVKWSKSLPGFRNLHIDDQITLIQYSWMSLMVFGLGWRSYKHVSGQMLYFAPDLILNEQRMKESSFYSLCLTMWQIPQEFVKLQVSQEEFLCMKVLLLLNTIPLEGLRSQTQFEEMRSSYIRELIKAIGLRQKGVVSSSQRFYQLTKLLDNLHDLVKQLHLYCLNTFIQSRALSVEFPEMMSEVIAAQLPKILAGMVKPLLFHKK
# How it was run: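 Competitive displacement of a labelled radioligand from T47D-derived receptor protein is measured in a cell-free format. Initial testing uses 25 uM in duplicate, with positive and negative controls on every plate.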
# [14] = biological target: rat Mineralocorticoid Receptor (MR), Nr3c2 (gene 25672) (UniProt P22199); experiment: NVS_NR_rMR: NovaScreen (NVS) Nuclear Receptor Binding Assay for rat Mineralocorticoid Receptor (MR) (AID 2283355)
# How it was run: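 Adrenalectomized rat brain supernatant was dosed with test chemical, then radioligand binding was measured by scintillation counting at 24 h. Initial testing ran in duplicate at 25 uM, followed by concentration series for actives.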
smiles,measurement,setting,value
O=P(c1ccccc1)(c1ccccc1)c1ccccc1,AC50,[1],8.17 µM (active)
same,outcome,[2],inactive
CN(C)CCCN,outcome,[3],inactive
same,outcome,[4],inactive
same,outcome,[5],inactive
CCc1c(C)cc(N)c(CC)c1N,AC50,[6],13 µM (active)
CCN(CC)c1ccc2c(-c3ccccc3C(=O)O)c3ccc(=[N+](CC)CC)cc-3oc2c1,outcome,[3],inactive
same,AC50,[7],16.8 µM (active)
same,AC50,[8],13.2 µM (active)
same,AC50,[4],12.2 µM (active)
same,AC50,[5],12.2 µM (active)
same,AC50,[9],12 µM (active)
same,AC50,[10],12 µM (active)
same,AC50,[11],12.2 µM (active)
O=C(O)C[C@H](O)C[C@H](O)/C=C/c1c(C2CC2)nc2ccccc2c1-c1ccc(F)cc1,AC50,[1],3.55 µM (active)
CCCC/C=C\CCCCCCCCCC=O,outcome,[3],inactive
same,outcome,[11],inactive
O=C(O)c1ccc(C(=O)O)cc1,outcome,[3],inactive
CCCCCCCCCCC(CO)CCCCCCCC (stereo not given),outcome,[8],inactive
CCCCCCCCCCCCCC(=O)O,outcome,[4],inactive
same,outcome,[5],inactive
same,outcome,[9],inactive
same,outcome,[10],inactive
same,outcome,[11],inactive
CCCCc1ccc(N)cc1,outcome,[4],inactive
same,outcome,[5],inactive
same,AC50,[9],50 µM (active)
same,AC50,[10],39.6 µM (active)
same,outcome,[11],inactive
CC(=O)OCCOC(C)=O,outcome,[4],inactive
same,outcome,[5],inactive
same,outcome,[9],inactive
same,outcome,[10],inactive
same,outcome,[11],inactive
CN(CCOc1ccc(CC2SC(=O)NC2=O)cc1)c1ccccn1 (stereo not given),AC50,[7],5.39 µM (active)
same,AC50,[8],12.9 µM (active)
same,outcome,[12],inactive
same,outcome,[13],inactive
CC(=O)OCCC(C)CC(C)(C)C (stereo not given),outcome,[4],inactive
same,outcome,[5],inactive
CC(C)c1cccc(O)c1,outcome,[12],inactive
same,outcome,[4],inactive
same,outcome,[5],inactive
same,AC50,[9],52 µM (active)
same,outcome,[10],inactive
same,AC50,[11],52 µM (active)
O=C(O)CCSCCC(=O)O,outcome,[12],inactive
C=CC(=O)OCC(O)COc1ccccc1 (stereo not given),outcome,[12],inactive
C#C[C@]1(O)CC[C@H]2[C@@H]3CCC4=Cc5oncc5C[C@]4(C)[C@H]3CC[C@@]21C,outcome,[12],inactive
same,outcome,[14],inactive
same,AC50,[13],41.5 µM (active)
CN(C)c1ccc(O)c2c1C[C@H]1C[C@H]3[C@H](N(C)C)C(=O)C(C(N)=O)=C(O)[C@@]3(O)C(=O)C1=C2O,outcome,[12],inactive
c1ccc(CCCc2ccccn2)cc1,outcome,[4],inactive
same,outcome,[5],inactive
same,outcome,[9],inactive
same,outcome,[10],inactive
same,outcome,[11],inactive
CC(C)(C)C(=O)c1ccccc1,outcome,[12],inactive
same,outcome,[4],inactive
same,outcome,[5],inactive

# — PubChem BioAssay (EPA / NIEHS)
